# Source: PubChem BioAssay (EPA / NIEHS)
# Inconclusive results are not listed. Active and inactive are the calls of the source. The calls were made as follows: active = hit-call score of the fitted dose curve at least 0.9, where 1 is the maximum; inconclusive = response in the unintended direction; inactive = score below 0.9.
# Target: Peroxisome proliferator-activated receptor gamma (Homo sapiens) (UniProt P37231)
# Assay: NVS_NR_hPPARg: NovaScreen (NVS) Nuclear Receptor Binding Assay for human Peroxisome Proliferator-activated Receptor gamma (PPARg) (AID 2283370)
# Procedure, shortened: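 Cell-free fluorescence polarization binding to human PPARg protein, read 2 h after dosing. Primary screen in duplicate at 25 uM, actives followed in concentration series; loss of signal relative to DMSO scored.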
# Chain of Peroxisome proliferator-activated receptor gamma (Homo sapiens) (P37231 whole entry, looked up): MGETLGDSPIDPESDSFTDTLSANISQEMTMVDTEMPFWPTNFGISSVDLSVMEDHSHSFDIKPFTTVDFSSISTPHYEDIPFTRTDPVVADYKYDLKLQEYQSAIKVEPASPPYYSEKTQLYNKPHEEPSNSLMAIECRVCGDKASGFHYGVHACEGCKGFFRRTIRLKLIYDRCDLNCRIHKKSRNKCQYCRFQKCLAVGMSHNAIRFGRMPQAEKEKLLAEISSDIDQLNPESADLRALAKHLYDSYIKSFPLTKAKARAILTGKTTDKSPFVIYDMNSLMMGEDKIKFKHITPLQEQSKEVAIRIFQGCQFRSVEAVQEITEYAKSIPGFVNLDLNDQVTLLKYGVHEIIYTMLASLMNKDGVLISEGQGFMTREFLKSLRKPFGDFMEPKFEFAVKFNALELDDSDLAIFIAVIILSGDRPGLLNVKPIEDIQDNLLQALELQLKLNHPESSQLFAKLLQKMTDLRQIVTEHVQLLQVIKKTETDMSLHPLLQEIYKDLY
SMILES,outcome,AC50
CC1=CCC(C(C)(C)O)CC1 (stereo not given),inactive,–
C1CCCNCC1,inactive,–
C=C(C)C(=O)OCCC(C)OC(=O)C(=C)C (stereo not given),–,20.1 µM (active)
COc1cc(OC)c2ccc(=O)oc2c1,inactive,–
CC(C)(C)C1CCC(O)CC1 (stereo not given),inactive,–
CC(=O)Nc1cc(S(=O)(=O)O)cc2cc(S(=O)(=O)O)c(N=Nc3ccccc3)c(O)c12,inactive,–
CCCO[Si](OCCC)(OCCC)OCCC,inactive,–
NC(=O)c1cccnc1,inactive,–
CCCCCCCCOS(=O)(=O)O,inactive,–
CCCCCCCCCCO[C@@H]1O[C@H](CO)[C@@H](O)[C@H](O)[C@H]1O,inactive,–
O=C(O)CS,inactive,–
CC(C)(C)c1ccc(S)cc1,inactive,–

# Target: human Norepinephrine Transporter (NET), SLC6A2 (gene 6530) (UniProt P23975)
# Sequence (P23975 whole entry, looked up): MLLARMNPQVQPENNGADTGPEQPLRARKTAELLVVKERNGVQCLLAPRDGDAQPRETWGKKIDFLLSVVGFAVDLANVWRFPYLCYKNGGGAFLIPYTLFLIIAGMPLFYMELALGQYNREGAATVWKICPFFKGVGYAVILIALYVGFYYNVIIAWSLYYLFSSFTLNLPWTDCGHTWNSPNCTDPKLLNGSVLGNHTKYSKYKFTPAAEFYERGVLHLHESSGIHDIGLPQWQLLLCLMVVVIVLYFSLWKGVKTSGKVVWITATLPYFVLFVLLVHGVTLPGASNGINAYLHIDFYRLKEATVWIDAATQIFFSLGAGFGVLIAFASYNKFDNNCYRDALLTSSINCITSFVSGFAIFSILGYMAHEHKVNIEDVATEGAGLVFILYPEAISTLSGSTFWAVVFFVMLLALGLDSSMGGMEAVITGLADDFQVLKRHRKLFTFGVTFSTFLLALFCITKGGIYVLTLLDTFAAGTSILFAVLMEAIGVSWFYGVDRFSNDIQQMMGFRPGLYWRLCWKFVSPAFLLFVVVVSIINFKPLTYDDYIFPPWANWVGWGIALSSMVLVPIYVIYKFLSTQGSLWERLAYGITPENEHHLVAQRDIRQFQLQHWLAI
# Assay: NVS_TR_hNET: NovaScreen (NVS) Transporter Assay for human Norepinephrine Transporter (NET) (AID 2283377);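 also: cell-free membrane protein extracted from CHO cells expressing human NET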;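 as to AC50: displacement of radioligand from human NET seen as loss of scintillation signal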
# Procedure, shortened: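 Scintillation counts of filter-retained radioligand served as the readout, taken 1 h post-dosing in a cell-free CHO-derived system. Test chemicals ran first at 25 uM in duplicate; confirmed hits were retested across concentrations.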
SMILES,outcome,AC50
O=C1OC2(c3ccc(O)cc3Oc3cc(O)ccc32)c2ccccc21,inactive,–
C=C(C)C(N)=O,inactive,–
CCOC(=O)C=Cc1ccccc1,–,25 µM (active)
Cc1cc(O)c(C)c(C)c1O,inactive,–

# Target: mouse Estrogen Receptor alpha (Era), Esr1 (gene 13982) (UniProt P19785)
# Sequence (P19785 whole entry, looked up): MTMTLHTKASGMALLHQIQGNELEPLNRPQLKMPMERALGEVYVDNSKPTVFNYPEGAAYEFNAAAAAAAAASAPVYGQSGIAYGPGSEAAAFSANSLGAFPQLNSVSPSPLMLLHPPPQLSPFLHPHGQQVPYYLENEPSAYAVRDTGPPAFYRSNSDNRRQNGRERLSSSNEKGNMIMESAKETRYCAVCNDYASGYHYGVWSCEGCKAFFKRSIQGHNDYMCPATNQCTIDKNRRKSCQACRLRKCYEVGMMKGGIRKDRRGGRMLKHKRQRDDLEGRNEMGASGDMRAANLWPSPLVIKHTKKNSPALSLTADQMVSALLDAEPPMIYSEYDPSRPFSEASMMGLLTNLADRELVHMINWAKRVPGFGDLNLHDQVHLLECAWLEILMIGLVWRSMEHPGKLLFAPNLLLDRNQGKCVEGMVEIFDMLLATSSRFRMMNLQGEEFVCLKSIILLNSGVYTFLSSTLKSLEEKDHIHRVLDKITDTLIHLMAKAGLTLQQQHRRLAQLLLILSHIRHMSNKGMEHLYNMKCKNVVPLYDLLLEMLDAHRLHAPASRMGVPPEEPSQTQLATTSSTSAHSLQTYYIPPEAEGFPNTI
# Assay: NVS_NR_mERa: NovaScreen (NVS) Nuclear Receptor Binding Assay for mouse Estrogen Receptor alpha (Era) (AID 2283378);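 also: hit means loss of bound radioligand signal relative to DMSO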
# Procedure, shortened: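 Cell-free radioligand competitive displacement binding, read by filter-based scintillation counting 18 h after dosing. Primary screen run in duplicate at 25 uM, actives retested in concentration series; loss of signal versus DMSO.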
SMILES,AC50,outcome
O=C1OC2(c3ccc(O)cc3Oc3cc(O)ccc32)c2ccccc21,25 µM (active),–
COc1ccccc1O,–,inactive
CCc1cccc(O)c1,–,inactive
CC/C=C\CCOC(C)OCC (stereo not given),–,inactive
CC(=O)C1C(=O)C=C(C)OC1=O (stereo not given),–,inactive
CCCCCCC(C)O (stereo not given),–,inactive
COC(=O)C(C)Oc1ccc(Oc2ncc(C(F)(F)F)cc2Cl)cc1 (stereo not given),0.164 µM (active),–
Cc1cccc(O)c1,–,inactive
CC(O)CN (stereo not given),6.65 µM (active),–
CC12CCC(C1)C(C)(C)C2O (stereo not given),–,inactive
CN(C)CCC=C1c2ccccc2CCc2ccccc21,–,inactive
CCCCCCCCOC(=O)c1ccc(O)cc1,1.72 µM (active),–
O=S1(=O)CC(Cl)(Cl)C(Cl)(Cl)C1,–,inactive
CCCCCCCCCOS(=O)(=O)O,12.7 µM (active),–
CC(=O)CC(=O)N(C)C,–,inactive
CCOCC(C)O (stereo not given),35 µM (active),–
FC(F)(F)c1ccc(Cl)c(Cl)c1,–,inactive
CCC(C)(C)c1cc(O)c(C(C)(C)CC)cc1O,–,inactive
CC(C)(C)c1ccc(S)cc1,10.6 µM (active),–
